tested on: Plasmodium falciparum; assay: GSK_TCMDC: Inhibition of Plasmodium falciparum 3D7 in whole red blood cells, using parasite LDH activity as an index of growth. Test compounds present at 2uM; format: functional

**Q.** Which Inhibition does the source give for CNCCNCc1cccc(-c2cccc(-c3nc4cc(C(F)(F)F)ccc4[nH]3)c2)c1.O=C(O)C(F)(F)F here?
**A.** 100%

**Q.** How did the Inhibition turn out when Nc1nc(N)c2cc(NS(=O)(=O)c3ccc(-c4ccccc4)cc3)ccc2n1 was run?
**A.** 100%

**Q.** How did the Inhibition turn out when O=C1OC2(CCN(C(=O)c3ccc(-n4cnnn4)cc3)CC2)CN1Cc1ccc(Cl)c(Cl)c1 was run?
**A.** 97%

**Q.** How did the Inhibition turn out when O=C(Cn1c(CCc2cccc(F)c2F)cc(=O)c2ccccc21)N(Cc1ccc(-c2ccc(C(F)(F)F)cc2)cc1)C1CCN(CCN2CCOCC2)CC1.O=C(O)C(O)C(O)C(=O)O was run?
**A.** 100%

**Q.** Which Inhibition does the source give for Cc1cccc(C)c1C1CCN(CCCCNC(=O)c2cc3ccccc3[nH]2)CC1 here?
**A.** 90%

**Q.** Which Inhibition does the source give for CN(C(=O)/C=C/c1cc(C(F)(F)F)ccc1F)C1CCN(CCCCCNC(=O)/C=C/c2ccc(Cl)c(Cl)c2)C1 (configuration not stated) here?
**A.** 93%

**Q.** With Br.C=CCc1cc(C)ccc1OCCCON1C(N)=NC(N)=NC1(C)C as the compound, how does the Inhibition read?
**A.** 96%

**Q.** With CC[C@H](C)CNC(=O)c1cncc(-c2ccc(CN3CCC(N4CCCC4)CC3)cc2)c1.O=C(O)C(F)(F)F as the compound, how does the Inhibition read?
**A.** 100%

**Q.** Which Inhibition does the source give for O=C(O)C(F)(F)F.c1cc(-c2ccc(CNCCCn3ccnc3)cc2)cc(-c2nc3ccccc3[nH]2)c1 here?
**A.** 100%

**Q.** How did the Inhibition turn out when COc1ccc(-c2cc(C(=O)N[C@@H](CC3CCCCC3)C(=O)NCCN3CCCCC3)ccc2O)cc1 was run?
**A.** 98%

**Q.** With CCN(CC)CCN(Cc1ccc(-c2ccc(C(F)(F)F)cc2)cc1)C(=O)Cn1c(CCc2cccc(F)c2F)nc(=O)c2sccc21.O=C(O)C(O)C(O)C(=O)O as the compound, how does the Inhibition read?
**A.** 96%

**Q.** Which Inhibition does the source give for Nc1cccc(CNCc2cccc(-c3cccc(-c4nc5cc(C(F)(F)F)ccc5[nH]4)c3)c2)c1.O=C(O)C(F)(F)F here?
**A.** 100%

**Q.** C=CCOC(=O)N1CCC(CNCc2ccc(-c3cccc(-c4nc5cc(F)ccc5[nH]4)c3)cc2)C1.O=C(O)C(F)(F)F (configuration not stated) was tested. Which Inhibition did it give?
**A.** 100%

**Q.** For Cc1cccc2nc(-c3cccc(-c4ccc(C(=O)N5CCCCC5C(C)O)cc4)c3)[nH]c12 (configuration not stated), which Inhibition is on record?
**A.** 100%

**Q.** How did the Inhibition turn out when CS(=O)(=O)Cc1ccc(Nc2nccc(N3CCCc4cc(NC(=O)Nc5cccc(C(F)(F)F)c5)ccc43)n2)cc1 was run?
**A.** 100%

**Q.** CN1CCN(CC(=O)Nc2cccc(-c3cccc(-c4nc5cc(C(F)(F)F)ccc5[nH]4)c3)c2)CC1 was tested. Which Inhibition did it give?
**A.** 100%

**Q.** CN(C)CCCNCc1ccc(-c2ccc(CNCCc3ccccc3)cc2)cc1.O=C(O)C(F)(F)F was tested. Which Inhibition did it give?
**A.** 100%

**Q.** With O=C(Nc1ccccc1)N(Cc1ccccc1-c1cccc(CNCCc2ccccc2)c1)C1CCN(Cc2ccccc2)CC1.O=C(O)C(F)(F)F as the compound, how does the Inhibition read?
**A.** 100%

**Q.** For COc1ccc(C(=O)Nc2ccc3nc(N4CCCCC4)cc(C)c3c2)cc1[N+](=O)[O-], which Inhibition is on record?
**A.** 96%

**Q.** For Cc1ccc(S(=O)(=O)O)cc1.N=C(N)NCCCC(=O)NCC(N)=O, which Inhibition is on record?
**A.** 100%

**Q.** Which Inhibition does the source give for CN(C)CCOc1cc(NC(=O)Nc2ccc(Cl)cc2C(F)(F)F)ccc1I here?
**A.** 96%

**Q.** With COc1cccc2cc(C(=O)N[C@@H](CC(C)C)C(=O)N[C@H](C=NN(C)C(=O)OC(C)(C)C)Cc3ccccc3)oc12 as the compound, how does the Inhibition read?
**A.** 99%

**Q.** How did the Inhibition turn out when Cl.N=C(N)NN=Cc1cc([N+](=O)[O-])ccc1Sc1ccccc1CO was run?
**A.** 84%

**Q.** CCCc1cc(Cc2cnc(N)nc2N)ccc1OCCCCCC(=O)OCC was tested. Which Inhibition did it give?
**A.** 97%

**Q.** With Cc1noc(C)c1-c1ccc2c(Nc3ccccc3C(C)(C)C)c(C(=O)NCc3ccccc3)cnc2c1.Cl as the compound, how does the Inhibition read?
**A.** 99%

**Q.** How did the Inhibition turn out when COc1ccc(Nc2ccnc3cc(-c4ccccn4)ccc23)cc1OC.Cl was run?
**A.** 91%

**Q.** For CN1CCN(c2ccnc3ccc(NC(=O)Nc4cccc5c(-c6ccncc6)cccc45)cc23)CC1, which Inhibition is on record?
**A.** 100%

tested on: Plasmodium falciparum; assay: GSK_TCMDC: Inhibition of Plasmodium falciparum Dd2 in whole red blood cells, using parasite LDH activity as an index of growth. Test compounds present at 2uM; format: functional

**Q.** Which Inhibition does the source give for CC(=O)Nc1nc(C(=O)Nc2cccc(-c3ccc4c(cnn4CC4CC4)c3)c2)cs1 here?
**A.** 67%

**Q.** With COc1cc(F)c2ncc(C#N)c(CCN3CCC(NCc4ccc5c(c4)OCCO5)CC3)c2c1.Cl as the compound, how does the Inhibition read?
**A.** 59%

**Q.** For O=C(Nc1cccc(-c2cccc(-c3nc4cc(C(F)(F)F)ccc4[nH]3)c2)c1)c1cccnc1Cl, which Inhibition is on record?
**A.** 58%

**Q.** With O=C(Nc1cccc(CN2CCN(C(=O)c3cccc(Cl)c3)CC2)c1)c1cccs1.O=C(O)C(F)(F)F as the compound, how does the Inhibition read?
**A.** 94%

**Q.** Which Inhibition does the source give for COc1cccc(CCc2ccc(O)c3c2C[C@H]2C[C@H]4[C@H](N(C)C)C(O)=C(C(N)=O)C(=O)[C@@]4(O)C(O)=C2C3=O)c1.Cl here?
**A.** 67%

**Q.** Which Inhibition does the source give for CN1CCCN(c2ccnc3cc4c(cc23)N(C(=O)c2ccc(Cl)cc2)CC4)CC1.Cl here?
**A.** 0%

**Q.** Which Inhibition does the source give for CCCc1cc2c3c(N)nc(N)nc3ccc2n1C(CC)CC here?
**A.** 73%

**Q.** For O=C(NCc1ccc(Cl)c(Cl)c1)[C@H]1CNCCN1C(=O)c1ccccc1.O=C(O)C(F)(F)F, which Inhibition is on record?
**A.** 4%

**Q.** How did the Inhibition turn out when O=C(O)C[C@H](NC(=O)[C@@H]1CCCN1C(=O)c1cccc(-c2ccc(Cl)c(Cl)c2)c1)C(=O)O was run?
**A.** 0%

**Q.** How did the Inhibition turn out when CN1CCN(Cc2nc(-c3ccc4c(Nc5ccc(Oc6ccccc6)cc5)ccnc4c3)cs2)CC1 was run?
**A.** 99%

**Q.** Cc1ccn2cc(-c3ccc(NC(=O)c4ccc(Br)o4)cc3)nc2c1 was tested. Which Inhibition did it give?
**A.** 41%

**Q.** Which Inhibition does the source give for C[C@@H](COc1ccccc1)NCC(O)c1ccc([N+](=O)[O-])c(OCc2ccccc2)c1 (some centres not stated) here?
**A.** 64%

**Q.** How did the Inhibition turn out when CS(=O)(=O)Cc1cccc(Nc2ncc(Cl)c(Nc3cccnc3C(N)=O)n2)c1.Cl was run?
**A.** 97%

**Q.** CNCCNCc1cccc(-c2cccc(-c3nc4cc(C(F)(F)F)ccc4[nH]3)c2)c1.O=C(O)C(F)(F)F was tested. Which Inhibition did it give?
**A.** 97%

**Q.** How did the Inhibition turn out when Nc1nc(N)c2cc(NS(=O)(=O)c3ccc(-c4ccccc4)cc3)ccc2n1 was run?
**A.** 54%

**Q.** With O=C1OC2(CCN(C(=O)c3ccc(-n4cnnn4)cc3)CC2)CN1Cc1ccc(Cl)c(Cl)c1 as the compound, how does the Inhibition read?
**A.** 70%

**Q.** O=C(Cn1c(CCc2cccc(F)c2F)cc(=O)c2ccccc21)N(Cc1ccc(-c2ccc(C(F)(F)F)cc2)cc1)C1CCN(CCN2CCOCC2)CC1.O=C(O)C(O)C(O)C(=O)O was tested. Which Inhibition did it give?
**A.** 41%

**Q.** Cc1cccc(C)c1C1CCN(CCCCNC(=O)c2cc3ccccc3[nH]2)CC1 was tested. Which Inhibition did it give?
**A.** 18%

**Q.** How did the Inhibition turn out when CN(C(=O)/C=C/c1cc(C(F)(F)F)ccc1F)C1CCN(CCCCCNC(=O)/C=C/c2ccc(Cl)c(Cl)c2)C1 (configuration not stated) was run?
**A.** 1%

**Q.** How did the Inhibition turn out when Br.C=CCc1cc(C)ccc1OCCCON1C(N)=NC(N)=NC1(C)C was run?
**A.** 96%

**Q.** How did the Inhibition turn out when CC[C@H](C)CNC(=O)c1cncc(-c2ccc(CN3CCC(N4CCCC4)CC3)cc2)c1.O=C(O)C(F)(F)F was run?
**A.** 100%

**Q.** With O=C(O)C(F)(F)F.c1cc(-c2ccc(CNCCCn3ccnc3)cc2)cc(-c2nc3ccccc3[nH]2)c1 as the compound, how does the Inhibition read?
**A.** 100%

**Q.** COc1ccc(-c2cc(C(=O)N[C@@H](CC3CCCCC3)C(=O)NCCN3CCCCC3)ccc2O)cc1 was tested. Which Inhibition did it give?
**A.** 72%

**Q.** CCN(CC)CCN(Cc1ccc(-c2ccc(C(F)(F)F)cc2)cc1)C(=O)Cn1c(CCc2cccc(F)c2F)nc(=O)c2sccc21.O=C(O)C(O)C(O)C(=O)O was tested. Which Inhibition did it give?
**A.** 70%

**Q.** How did the Inhibition turn out when Nc1cccc(CNCc2cccc(-c3cccc(-c4nc5cc(C(F)(F)F)ccc5[nH]4)c3)c2)c1.O=C(O)C(F)(F)F was run?
**A.** 96%

**Q.** C=CCOC(=O)N1CCC(CNCc2ccc(-c3cccc(-c4nc5cc(F)ccc5[nH]4)c3)cc2)C1.O=C(O)C(F)(F)F (configuration not stated) was tested. Which Inhibition did it give?
**A.** 99%

**Q.** With Cc1cccc2nc(-c3cccc(-c4ccc(C(=O)N5CCCCC5C(C)O)cc4)c3)[nH]c12 (configuration not stated) as the compound, how does the Inhibition read?
**A.** 91%

**Q.** CS(=O)(=O)Cc1ccc(Nc2nccc(N3CCCc4cc(NC(=O)Nc5cccc(C(F)(F)F)c5)ccc43)n2)cc1 was tested. Which Inhibition did it give?
**A.** 99%

**Q.** For CN1CCN(CC(=O)Nc2cccc(-c3cccc(-c4nc5cc(C(F)(F)F)ccc5[nH]4)c3)c2)CC1, which Inhibition is on record?
**A.** 98%

**Q.** With CN(C)CCCNCc1ccc(-c2ccc(CNCCc3ccccc3)cc2)cc1.O=C(O)C(F)(F)F as the compound, how does the Inhibition read?
**A.** 87%

**Q.** How did the Inhibition turn out when O=C(Nc1ccccc1)N(Cc1ccccc1-c1cccc(CNCCc2ccccc2)c1)C1CCN(Cc2ccccc2)CC1.O=C(O)C(F)(F)F was run?
**A.** 59%

**Q.** With COc1ccc(C(=O)Nc2ccc3nc(N4CCCCC4)cc(C)c3c2)cc1[N+](=O)[O-] as the compound, how does the Inhibition read?
**A.** 7%

**Q.** Cc1ccc(S(=O)(=O)O)cc1.N=C(N)NCCCC(=O)NCC(N)=O was tested. Which Inhibition did it give?
**A.** 0%

**Q.** How did the Inhibition turn out when CN(C)CCOc1cc(NC(=O)Nc2ccc(Cl)cc2C(F)(F)F)ccc1I was run?
**A.** 16%

**Q.** How did the Inhibition turn out when COc1cccc2cc(C(=O)N[C@@H](CC(C)C)C(=O)N[C@H](C=NN(C)C(=O)OC(C)(C)C)Cc3ccccc3)oc12 was run?
**A.** 89%

**Q.** With Cl.N=C(N)NN=Cc1cc([N+](=O)[O-])ccc1Sc1ccccc1CO as the compound, how does the Inhibition read?
**A.** 0%

**Q.** Which Inhibition does the source give for CCCc1cc(Cc2cnc(N)nc2N)ccc1OCCCCCC(=O)OCC here?
**A.** 1%

**Q.** Cc1noc(C)c1-c1ccc2c(Nc3ccccc3C(C)(C)C)c(C(=O)NCc3ccccc3)cnc2c1.Cl was tested. Which Inhibition did it give?
**A.** 89%

**Q.** Which Inhibition does the source give for COc1ccc(Nc2ccnc3cc(-c4ccccn4)ccc23)cc1OC.Cl here?
**A.** 26%

**Q.** Which Inhibition does the source give for CN1CCN(c2ccnc3ccc(NC(=O)Nc4cccc5c(-c6ccncc6)cccc45)cc23)CC1 here?
**A.** 100%

Source: ChEMBL document CHEMBL1157539, “Thousands of chemical starting points for antimalarial lead identification” (Nature, 2010)
